Reference: the supplement of paper PMC11732987, “Enantioselective OTUD7B fragment discovery through chemoproteomics screening and high-throughput optimisation” (Communications Chemistry, 2025)

Key:
Assay in all cases: log2 ratio of Biotin-Ahx-Ub-VS probe labelling (fragment/DMSO); higher = less target engagement (more negative = stronger competition), active = hit call of the paper (q ≤ 0.05, log2 ratio ≤ -1)
Conditions in all cases: compound concentration: 200 uM; treatment time: 3 h
USP9X = USP9X (UniProt Q93008)
Outline: (§1)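 HEK293T lysate (495 µg per sample, in Tris/CHAPS/IGEPAL buffer with protease inhibitors) was exposed in triplicate for 3 h to fragment at 200 µM or to vehicle, then to Biotin-Ahx-Ub-VS at 0.5 µM final for 1 h. Labelled DUBs were enriched on NeutrAvidin, digested with LysC and trypsin, and analysed by diaPASEF LC-MS/MS. Spectronaut label-free quantities were normalised to the global median, and values are average log2 ratios of fragment over vehicle from an unpaired t-test. Only proteins with ≥2 unique peptides were used.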

UniProt O00487 = molecular target: UniProt O00487
Outline: as §1

UniProt O00507 = molecular target: UniProt O00507
Outline: as §1

UniProt P51784 = molecular target: UniProt P51784
Outline: as §1

UniProt Q5T2D3 = molecular target: T1, UniProt Q5T2D3
T1 sequence (whole entry): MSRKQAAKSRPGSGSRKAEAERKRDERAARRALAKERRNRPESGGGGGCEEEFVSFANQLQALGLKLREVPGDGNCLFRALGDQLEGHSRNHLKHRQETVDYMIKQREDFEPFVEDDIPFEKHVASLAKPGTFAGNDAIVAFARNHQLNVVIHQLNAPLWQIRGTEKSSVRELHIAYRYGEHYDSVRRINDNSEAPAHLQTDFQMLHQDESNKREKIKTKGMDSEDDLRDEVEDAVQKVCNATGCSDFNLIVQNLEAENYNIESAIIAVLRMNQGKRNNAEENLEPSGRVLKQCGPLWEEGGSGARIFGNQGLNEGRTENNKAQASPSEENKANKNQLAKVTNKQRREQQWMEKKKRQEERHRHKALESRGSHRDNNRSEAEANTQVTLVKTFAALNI
Outline: as §1

UniProt Q8TE49 = molecular target: T2, UniProt Q8TE49
T2 sequence (whole entry): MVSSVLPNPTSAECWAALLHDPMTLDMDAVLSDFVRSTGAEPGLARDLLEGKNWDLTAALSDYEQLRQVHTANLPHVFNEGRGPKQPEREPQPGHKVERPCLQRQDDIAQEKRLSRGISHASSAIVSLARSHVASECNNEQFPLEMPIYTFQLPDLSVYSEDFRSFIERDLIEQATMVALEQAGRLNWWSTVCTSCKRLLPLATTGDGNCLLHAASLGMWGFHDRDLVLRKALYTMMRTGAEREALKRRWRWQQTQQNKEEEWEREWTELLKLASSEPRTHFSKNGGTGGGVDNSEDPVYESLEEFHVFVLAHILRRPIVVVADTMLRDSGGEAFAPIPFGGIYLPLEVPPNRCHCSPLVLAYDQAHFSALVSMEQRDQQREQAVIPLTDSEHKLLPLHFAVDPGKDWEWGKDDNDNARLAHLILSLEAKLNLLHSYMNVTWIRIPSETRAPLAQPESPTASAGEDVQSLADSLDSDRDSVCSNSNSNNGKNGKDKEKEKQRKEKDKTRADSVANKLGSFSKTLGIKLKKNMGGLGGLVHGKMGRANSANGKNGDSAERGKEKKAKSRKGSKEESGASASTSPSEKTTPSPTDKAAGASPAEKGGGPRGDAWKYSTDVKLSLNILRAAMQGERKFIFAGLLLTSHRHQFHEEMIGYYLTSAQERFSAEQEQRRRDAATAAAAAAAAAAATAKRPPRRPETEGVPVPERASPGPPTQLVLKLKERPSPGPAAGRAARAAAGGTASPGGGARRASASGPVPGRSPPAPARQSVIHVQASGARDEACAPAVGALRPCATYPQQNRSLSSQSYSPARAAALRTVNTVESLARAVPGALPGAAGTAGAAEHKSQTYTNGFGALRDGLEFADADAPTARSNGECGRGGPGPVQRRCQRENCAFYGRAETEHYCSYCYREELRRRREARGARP
Outline: as §1

UniProt Q9P2H5 = molecular target: T3, UniProt Q9P2H5
T3 sequence (whole entry): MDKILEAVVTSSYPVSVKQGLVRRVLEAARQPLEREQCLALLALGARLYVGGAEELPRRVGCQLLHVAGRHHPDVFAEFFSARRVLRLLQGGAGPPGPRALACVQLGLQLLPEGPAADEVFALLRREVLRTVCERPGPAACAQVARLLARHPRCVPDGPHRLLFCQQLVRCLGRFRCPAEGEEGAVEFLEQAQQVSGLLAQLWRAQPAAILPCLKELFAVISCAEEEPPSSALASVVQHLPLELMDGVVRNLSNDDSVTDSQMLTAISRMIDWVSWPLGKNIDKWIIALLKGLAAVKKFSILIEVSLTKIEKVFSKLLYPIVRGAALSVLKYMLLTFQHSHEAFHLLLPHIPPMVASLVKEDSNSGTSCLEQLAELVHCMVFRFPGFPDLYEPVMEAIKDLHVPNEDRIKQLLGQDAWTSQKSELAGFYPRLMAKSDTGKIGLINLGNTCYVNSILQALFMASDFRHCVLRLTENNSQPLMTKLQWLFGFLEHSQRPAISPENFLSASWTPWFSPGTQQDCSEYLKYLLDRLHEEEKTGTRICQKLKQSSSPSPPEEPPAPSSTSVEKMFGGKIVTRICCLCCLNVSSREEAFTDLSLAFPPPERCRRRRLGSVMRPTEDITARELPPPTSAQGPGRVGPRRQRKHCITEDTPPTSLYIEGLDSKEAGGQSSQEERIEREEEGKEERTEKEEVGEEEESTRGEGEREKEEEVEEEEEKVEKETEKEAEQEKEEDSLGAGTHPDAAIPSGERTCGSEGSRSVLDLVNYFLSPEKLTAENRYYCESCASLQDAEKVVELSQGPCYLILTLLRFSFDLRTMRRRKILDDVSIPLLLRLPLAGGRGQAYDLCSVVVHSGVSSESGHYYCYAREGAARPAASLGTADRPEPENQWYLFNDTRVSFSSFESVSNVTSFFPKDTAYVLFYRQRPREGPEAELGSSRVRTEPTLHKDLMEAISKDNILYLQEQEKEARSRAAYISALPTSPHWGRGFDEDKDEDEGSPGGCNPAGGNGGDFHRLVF
Outline: as §1

UniProt Q9UGI0 = molecular target: T4, UniProt Q9UGI0
T4 sequence (whole entry): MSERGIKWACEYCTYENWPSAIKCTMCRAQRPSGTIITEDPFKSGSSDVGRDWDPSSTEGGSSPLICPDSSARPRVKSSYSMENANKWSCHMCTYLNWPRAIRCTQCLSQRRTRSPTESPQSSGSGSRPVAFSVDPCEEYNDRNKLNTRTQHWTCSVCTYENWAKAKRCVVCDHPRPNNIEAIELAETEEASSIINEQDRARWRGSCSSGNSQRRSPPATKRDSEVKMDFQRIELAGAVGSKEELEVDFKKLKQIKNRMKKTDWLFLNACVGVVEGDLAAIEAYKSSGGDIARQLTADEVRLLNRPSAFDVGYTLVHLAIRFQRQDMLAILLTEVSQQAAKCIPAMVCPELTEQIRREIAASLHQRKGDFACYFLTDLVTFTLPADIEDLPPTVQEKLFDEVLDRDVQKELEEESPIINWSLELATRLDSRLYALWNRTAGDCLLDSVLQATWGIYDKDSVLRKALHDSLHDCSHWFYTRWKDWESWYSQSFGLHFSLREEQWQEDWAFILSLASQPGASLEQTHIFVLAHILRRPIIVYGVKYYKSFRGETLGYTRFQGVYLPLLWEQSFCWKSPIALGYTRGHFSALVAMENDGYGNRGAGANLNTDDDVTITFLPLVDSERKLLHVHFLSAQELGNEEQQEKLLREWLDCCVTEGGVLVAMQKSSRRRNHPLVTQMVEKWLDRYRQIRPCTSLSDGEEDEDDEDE
Outline: as §1

YOD1 = molecular target: T5, YOD1 (UniProt Q5VVQ6)
T5 sequence (whole entry): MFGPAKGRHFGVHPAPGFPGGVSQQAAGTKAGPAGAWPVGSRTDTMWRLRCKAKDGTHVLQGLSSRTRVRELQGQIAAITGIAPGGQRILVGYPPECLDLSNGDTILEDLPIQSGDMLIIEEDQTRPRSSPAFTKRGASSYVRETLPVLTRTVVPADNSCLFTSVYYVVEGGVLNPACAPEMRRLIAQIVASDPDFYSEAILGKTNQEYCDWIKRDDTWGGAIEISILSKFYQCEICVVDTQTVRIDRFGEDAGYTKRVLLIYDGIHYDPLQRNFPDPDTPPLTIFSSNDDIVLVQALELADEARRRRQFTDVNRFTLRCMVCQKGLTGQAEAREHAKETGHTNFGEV
Outline: as §1

Measured: log2 ratio of Biotin-Ahx-Ub-VS probe labelling

Sequence of USP9X (Q93008 whole entry, the tested form may be a part): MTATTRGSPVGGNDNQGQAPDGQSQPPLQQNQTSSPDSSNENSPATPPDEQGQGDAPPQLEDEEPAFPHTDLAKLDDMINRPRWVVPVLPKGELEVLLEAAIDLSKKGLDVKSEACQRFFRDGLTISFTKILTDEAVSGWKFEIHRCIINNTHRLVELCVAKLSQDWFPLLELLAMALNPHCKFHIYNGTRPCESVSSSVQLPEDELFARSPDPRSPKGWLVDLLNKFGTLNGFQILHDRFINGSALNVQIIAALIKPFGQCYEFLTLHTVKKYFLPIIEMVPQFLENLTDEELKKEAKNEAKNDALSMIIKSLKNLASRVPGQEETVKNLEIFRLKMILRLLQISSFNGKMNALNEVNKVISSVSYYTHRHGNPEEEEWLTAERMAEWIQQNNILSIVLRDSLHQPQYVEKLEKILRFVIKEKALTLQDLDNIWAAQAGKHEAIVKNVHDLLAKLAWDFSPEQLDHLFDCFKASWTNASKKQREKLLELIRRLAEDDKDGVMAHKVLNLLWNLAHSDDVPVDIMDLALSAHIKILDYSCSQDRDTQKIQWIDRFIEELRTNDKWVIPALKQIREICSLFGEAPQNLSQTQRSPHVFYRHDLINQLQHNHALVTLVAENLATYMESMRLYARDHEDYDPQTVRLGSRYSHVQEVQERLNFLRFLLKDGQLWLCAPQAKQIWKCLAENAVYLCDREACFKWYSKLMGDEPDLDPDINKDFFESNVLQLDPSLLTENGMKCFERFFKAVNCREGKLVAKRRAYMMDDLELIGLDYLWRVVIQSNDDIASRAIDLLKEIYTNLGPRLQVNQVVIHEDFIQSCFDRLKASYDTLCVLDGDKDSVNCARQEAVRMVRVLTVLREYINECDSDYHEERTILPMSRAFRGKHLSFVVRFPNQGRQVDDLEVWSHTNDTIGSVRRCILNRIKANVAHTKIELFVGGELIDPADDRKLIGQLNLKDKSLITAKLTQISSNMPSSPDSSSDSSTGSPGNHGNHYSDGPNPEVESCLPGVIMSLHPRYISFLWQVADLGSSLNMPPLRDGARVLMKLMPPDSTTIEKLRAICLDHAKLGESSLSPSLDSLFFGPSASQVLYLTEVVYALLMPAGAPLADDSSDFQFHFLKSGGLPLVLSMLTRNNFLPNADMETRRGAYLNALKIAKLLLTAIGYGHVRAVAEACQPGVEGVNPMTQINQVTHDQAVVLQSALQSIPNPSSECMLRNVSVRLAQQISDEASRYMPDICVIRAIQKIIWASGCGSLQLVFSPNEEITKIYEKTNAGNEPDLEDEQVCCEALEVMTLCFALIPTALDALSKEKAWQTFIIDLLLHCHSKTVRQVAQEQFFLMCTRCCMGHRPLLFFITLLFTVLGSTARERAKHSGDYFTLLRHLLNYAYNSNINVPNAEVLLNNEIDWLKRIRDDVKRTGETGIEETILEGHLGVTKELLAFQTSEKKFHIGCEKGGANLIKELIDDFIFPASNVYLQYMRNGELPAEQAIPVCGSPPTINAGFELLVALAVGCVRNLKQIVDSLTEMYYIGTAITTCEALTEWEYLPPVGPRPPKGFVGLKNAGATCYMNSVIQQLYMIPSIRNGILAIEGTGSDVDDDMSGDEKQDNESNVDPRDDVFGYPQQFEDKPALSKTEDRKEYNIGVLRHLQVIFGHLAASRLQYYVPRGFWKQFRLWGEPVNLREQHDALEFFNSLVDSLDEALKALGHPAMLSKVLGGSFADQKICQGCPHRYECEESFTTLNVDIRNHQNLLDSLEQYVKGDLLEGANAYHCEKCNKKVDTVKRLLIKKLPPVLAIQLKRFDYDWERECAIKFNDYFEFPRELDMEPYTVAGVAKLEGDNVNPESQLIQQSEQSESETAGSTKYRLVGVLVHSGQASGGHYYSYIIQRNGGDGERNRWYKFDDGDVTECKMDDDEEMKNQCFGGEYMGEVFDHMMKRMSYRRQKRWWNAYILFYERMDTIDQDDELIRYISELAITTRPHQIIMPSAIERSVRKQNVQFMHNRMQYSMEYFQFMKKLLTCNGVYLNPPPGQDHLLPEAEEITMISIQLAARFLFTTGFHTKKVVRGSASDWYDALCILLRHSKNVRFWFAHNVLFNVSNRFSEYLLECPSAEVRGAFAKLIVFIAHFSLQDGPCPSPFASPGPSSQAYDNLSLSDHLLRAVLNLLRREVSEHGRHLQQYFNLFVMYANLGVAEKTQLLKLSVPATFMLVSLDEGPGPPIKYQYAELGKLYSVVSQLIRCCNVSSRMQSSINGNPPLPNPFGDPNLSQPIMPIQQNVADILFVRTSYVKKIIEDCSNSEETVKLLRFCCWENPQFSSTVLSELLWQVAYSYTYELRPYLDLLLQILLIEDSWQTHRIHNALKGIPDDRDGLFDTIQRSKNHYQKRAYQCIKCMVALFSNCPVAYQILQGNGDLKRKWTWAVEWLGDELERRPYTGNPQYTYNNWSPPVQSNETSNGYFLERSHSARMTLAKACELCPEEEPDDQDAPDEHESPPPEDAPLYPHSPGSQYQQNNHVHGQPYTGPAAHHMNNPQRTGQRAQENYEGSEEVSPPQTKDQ
Sequence of UniProt P51784 (P51784 whole entry): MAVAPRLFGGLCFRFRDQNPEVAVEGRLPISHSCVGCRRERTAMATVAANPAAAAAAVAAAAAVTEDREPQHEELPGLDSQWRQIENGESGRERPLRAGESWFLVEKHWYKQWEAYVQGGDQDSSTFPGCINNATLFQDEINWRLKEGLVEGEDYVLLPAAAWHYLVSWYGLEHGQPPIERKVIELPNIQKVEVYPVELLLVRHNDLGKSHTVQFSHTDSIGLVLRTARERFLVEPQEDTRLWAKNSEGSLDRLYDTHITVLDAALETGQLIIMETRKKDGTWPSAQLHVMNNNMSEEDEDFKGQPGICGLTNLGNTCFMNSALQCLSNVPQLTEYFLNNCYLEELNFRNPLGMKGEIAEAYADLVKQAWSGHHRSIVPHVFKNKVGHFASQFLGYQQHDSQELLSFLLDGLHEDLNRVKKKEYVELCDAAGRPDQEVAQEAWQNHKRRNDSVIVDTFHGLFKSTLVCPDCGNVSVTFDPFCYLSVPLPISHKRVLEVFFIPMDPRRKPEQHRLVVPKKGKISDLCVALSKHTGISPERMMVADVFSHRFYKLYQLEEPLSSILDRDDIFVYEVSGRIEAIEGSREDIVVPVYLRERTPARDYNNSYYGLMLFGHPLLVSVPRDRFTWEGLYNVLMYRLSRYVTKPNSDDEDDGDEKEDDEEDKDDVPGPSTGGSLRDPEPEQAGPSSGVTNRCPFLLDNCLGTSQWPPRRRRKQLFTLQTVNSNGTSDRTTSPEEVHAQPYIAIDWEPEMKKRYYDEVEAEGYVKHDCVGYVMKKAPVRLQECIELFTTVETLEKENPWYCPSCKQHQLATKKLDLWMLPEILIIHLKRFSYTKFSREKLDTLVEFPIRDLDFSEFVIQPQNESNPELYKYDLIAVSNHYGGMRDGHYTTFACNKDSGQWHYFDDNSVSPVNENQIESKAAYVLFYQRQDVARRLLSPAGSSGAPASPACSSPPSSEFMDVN
Sequence of UniProt O00487 (O00487 whole entry): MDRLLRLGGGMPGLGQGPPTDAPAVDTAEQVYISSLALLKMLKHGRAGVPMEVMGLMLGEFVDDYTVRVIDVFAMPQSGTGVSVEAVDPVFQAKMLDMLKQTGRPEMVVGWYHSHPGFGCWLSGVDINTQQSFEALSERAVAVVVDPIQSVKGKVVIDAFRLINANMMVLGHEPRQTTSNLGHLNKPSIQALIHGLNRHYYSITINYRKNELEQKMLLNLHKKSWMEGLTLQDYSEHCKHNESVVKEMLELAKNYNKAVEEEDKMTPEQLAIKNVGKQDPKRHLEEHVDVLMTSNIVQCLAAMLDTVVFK

O=C(CCl)N1CCOC(c2cccc(F)c2)C1 (centres undefined)
inactive: USP9X -0.504 | UniProt O00487 0.15 | UniProt O00507 0.244 | UniProt P51784 -0.328 | UniProt Q5T2D3 -0.182 | UniProt Q9P2H5 -0.416 | YOD1 -0.0782
active: UniProt Q8TE49 -1.26 | UniProt Q9UGI0 -1.44
